# KB-V1 cytotox: kills drug-selected multidrug resistant KB-V1 cells; Potency, µM (doses to about 46.1 µM), actives largely listed as cytotoxic; 3.4% of 400,000 active; KB-V1 MDR cells viability, CellTiter-Glo, 72 h; AID 1347076; note: nearly all actives have a fitted effect of over 60% in size
#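 In this primary screen, KB-V1 cells overexpressing P-gp are incubated with library compounds (lowest to highest concentration) for 72 h at 37 degrees C before a luminescent ATP viability read.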
# HT1080 IDH1KD tx: HT-1080 IDH1 knockdown cell toxicity (counter line) | HT-1080 IDH1 knockdown viability, ATP luminescence, 48 h | Potency, µM (top dose mostly 46.1 µM), for inactives: at the highest dose activity, negative = toxicity, actives largely listed as cytotoxic | 2% of 360,000 active | AID 686971;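 note: 0% = DMSO wells and -100% = cell-free medium wells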
#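 % activity derives from luminescence (CellTiter-Glo), normalised to DMSO and no-cell wells. HT-1080-IDH1KD cells, 750/well, had 48 h compound exposure at 37 °C.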
# KB-3-1 tox: kills parental KB-3-1 adenocarcinoma cells; 1.4% of 400,000 active; Potency, µM (series often up to 46.1 µM), usual class: cytotoxic; KB-3-1 viability, CellTiter-Glo ATP luminescence, 72 h; note: nearly all actives have a fitted effect of over 60% in size
#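 Cytotoxicity in the drug-sensitive parental line KB-3-1 was scored as loss of CellTiter-Glo luminescence following 72 h incubation with compound. Values come from curve fitting of normalized concentration-response data.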
# HT1080-NT tox: kills 2HG-producing HT-1080-NT fibrosarcoma cells; HT-1080-NT fibrosarcoma viability, CellTiter-Glo ATP luminescence, 48 h; Potency, µM (highest dose often 46.1 µM), inactives show top-dose activity, negative = less viability, actives largely listed as cytotoxic; 1.6% of 360,000 active;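 note: NT is the 2HG producing partner of a matched IDH1 knockdown line; 0% = DMSO-treated cells and -100% = media-only wells without cells; nearly all actives have a fitted effect of over 55% in size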
#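 A 48-hour cytotoxicity screen used HT-1080-NT cells plated 2 hours before compound delivery. ATP-based CellTiter-Glo luminescence measured viability, normalized to DMSO and no-cell controls.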
# Numbers without * were called inactive; i = inactive; ? = inconclusive; / = not tested or not shown; ! = a repeat was not active; [ ] = another dose, or the depositor's remark. Shown are actives, neighbours in structure and some others; about 5.7% of the full set was active somewhere. Calls come from the whole dose curve; as a rule, active = well fitted curve in the direction sought with a large enough effect; inconclusive = small, poorly fitted or top-dose-only effect, or another doubt; inactive = no such curve, though single readings can be large; an effect the other way counts as inactive or inconclusive. Unless noted, % is set by controls: 0 for no effect and ±100 for the full control effect; potency is the fitted concentration of half-maximal effect.
SMILES,KB-V1 cytotox,HT1080 IDH1KD tx,KB-3-1 tox,HT1080-NT tox
O=C(c1ccc(F)cc1F)N1CCN(S(=O)(=O)c2ccc3c(c2)OCCO3)CC1,16µM*,5%,?,0%
CCOC(=O)N1CC=C2C(C#N)=C(N)C(C#N)(C#N)[C@H](c3cccs3)C2C1 (some centres not stated),9.2µM*,?,i,?
COc1ccc(N2CCN(C(=O)c3ccc(-c4nc(COc5ccccc5)c(C)o4)cc3)CC2)cc1,i,/,i,/
CCCOc1cccc(C(=O)N(Cc2cc(OC)c(OC)c(OC)c2)C2CCS(=O)(=O)C2)c1 (configuration not stated),?,/,i,/
CCC(CC)C1C(C#N)=C(N)Oc2n[nH]c(C)c21 (configuration not stated),i,11µM*,i,11µM*
CCc1cc(=O)[nH]c(SCCc2ccccc2)n1,8.2µM*,3%,13µM*,12%
COC(=O)c1cc(NC(=S)NCc2ccc(Cl)cc2)cc(C(=O)OC)c1,i,?,i,?
O=C(c1ccccc1)c1cc([N+](=O)[O-])ccc1N1CCOCC1,1.2µM*,0.73µM*,1.2µM*,1µM*
COCc1nc2ccccc2n1Cc1cccc(C)c1,16µM*!,-3%,i,-3%
CCOC(=O)c1cc(Br)c(=O)n2ccccc12,15µM*,10%,i,7%
Cc1ccc(NC(=S)c2ccncc2)c(C)c1,?,0%,i,4%
CCN1CCN(c2nc(C)c3c(n2)CC(C)CC3=O)CC1 (configuration not stated),i,13%,i,13%
COc1ccc(CNCC(O)COc2ccc(C(C)(C)c3ccccc3)cc2)cc1 (configuration not stated),?,16µM*,?,21µM*
Cc1[nH]c2ccccc2c1/C=N/NC(=O)c1cc(-c2ccccc2)n[nH]1,i,15µM*,i,15µM*
Cc1ccc(S(=O)(=O)N2CCC(C(=O)Nc3ccccc3N3CCCC3)CC2)cc1,5.8µM*,-5%,i,-12%
O=C(Cn1c(=O)nc(-c2ccccc2)c2cc(Cl)ccc21)NCCCc1ccccc1,i,/,i,/
CCc1nc(SCC(=O)N2CCCc3ccccc32)c2oc3ccccc3c2n1,10µM*,-23%,?,-7%
Cc1cc(C(=O)C(C)OC(=O)c2ccc(NC(=O)CC#N)cc2)c(C)n1-c1ccc(OC(F)F)cc1 (configuration not stated),18µM*,26µM*,2.9µM*,-19%
CC(C)(C)C(=O)c1cnc(Nc2ccccc2Cl)s1,i,-9%,?,-20%
O=C(Nc1ccc(F)cc1)[C@H](CSCc1ccccc1)N1Cc2ccccc2C1=O,i,/,i,/
Cc1cc2nn(-c3ccc(F)cc3)nc2cc1NC(=O)c1cc(Cl)ccc1Cl,i,/,i,/
CCN(CC)CCN1C(=O)c2ccccc2NC1c1ccc(OC)c(COc2ccc(NC(C)=O)cc2)c1 (configuration not stated),?,/,i,/
CCOC(=O)Nc1ccc2c(c1)N(C(=O)OC)c1ccccc1CC2,5.8µM*,?,?,?
O=C(N/N=C/c1ccc2c(c1)OCO2)c1cc(-c2ccccc2)nc2ccccc12,i,-25%,?,-25%
CCn1c(/C=C/c2cccc([N+](=O)[O-])c2)nc2ccccc2c1=O,21µM*,9%,?,14%
SMILES,KB-V1 cytotox,HT1080 IDH1KD tx,KB-3-1 tox,HT1080-NT tox
O=S(=O)(c1ccc(Cl)cc1)N1CCCC(c2nc(-c3ccc(F)cc3)no2)C1 (configuration not stated),i,11%,i,14%
Cn1c(SSc2ccc(-c3cccnc3)n2C)ccc1-c1cccnc1,?,12µM*,?,10µM*
CCOc1ccc(NC(=O)Cn2nnc(C(=O)Nc3ccc(OCC)cc3)c2N)cc1,i,/,i,/
CC(=O)Nc1cc(-c2cccc(C(=O)NCCN(C)C)c2)cn2c(-c3ccc(F)c(Cl)c3)cnc12,i,21µM*,i,16µM*
CC(C)c1nnc(NC(=O)c2nc(S(=O)(=O)Cc3ccc(F)cc3)ncc2Cl)s1,i,23µM*,?,26µM*
Cc1cc(O)ccc1N/C=C/c1onc(C)c1[N+](=O)[O-],i,?,i,16µM*
Cc1ccc(C)c(N2CCN(C(=O)C3CCCN(S(=O)(=O)c4c(C)noc4C)C3)CC2)c1 (configuration not stated),i,-21%,?,0%
CC(=O)Nc1cccc(-c2ccnc3c2CC(C)(C(=O)NCc2ccc(N(C)C)cc2)O3)c1 (configuration not stated),?,5.2µM*,10µM*,?
COc1cc2c(cc1OC)[C@H](C)N(C(=O)NCc1ccccc1)CC2,?,21µM*,?,?
O=C(Cn1cnc2c(oc3ccccc32)c1=O)Nc1ccccc1C(F)(F)F,i,/,i,/
COC(=O)c1c(NC(=O)COc2cc(C)c(Cl)c(C)c2)sc2c1CCCC2,?,/,i,/
CCCCNC(=O)c1ccc2c(=O)n(Cc3ccc(OC)cc3)c(=O)[nH]c2c1,i,/,i,/
COc1ccc(/C=N/NC(=O)CCSc2nc3ccccc3s2)cc1OC,i,-4%,i,-3%
COc1ccc(OC)c(NC(=O)C2=C(C)C(=O)OC23CCCCCC3)c1,i,/,i,/
CCN(CC)S(=O)(=O)c1ccc2oc(C(=O)N3CCCCCC3)c(C)c2c1,?,-13%,i,-20%
CS(=O)(=O)N(CC(=O)N1CCCCCC1)Cc1ccc(Cl)cc1,5.2µM*,4%,i,5%
N=C(N)SCc1cn(-c2ccccc2)nc1-c1ccc(Br)cc1,18µM*,5.2µM*,?,5.2µM*
CC(C)(C)C1=C(C#N)C(c2cccnc2)C(C#N)=C(N)O1 (configuration not stated),i,4%,i,8%
CCCN(CCC)CCCNC(=O)c1cc2c(=O)oc3ccc(C)cc3c2s1,i,/,i,/
Cc1ccc2nc(NC(=O)c3cccs3)sc2c1,?,-27%,i,-17%
N=c1n(CCO)c2ccccc2n1CCOc1ccc(Cl)cc1Cl,i,?,?,21µM*
COc1cc2c(cc1OC)-c1nc3ccccc3c(=O)n1C(C)(C)C2,9.2µM*,-17%,i,-5%
CCC(=O)N1CCc2cc(Br)cc(S(=O)(=O)CCC(=O)NCc3ccc(F)cc3)c21,i,/,i,/
